The source of these data is PubChem BioAssay (NCATS).

Values without a mark were called inactive. Results filed as inconclusive are left out. Activity calls are given as the source filed them. Unless noted, calls follow the shape of the dose curve; as a rule, active = well fitted curve in the direction sought with a large enough effect; inconclusive = small, poorly fitted or top-dose-only effect, or another doubt; inactive = no such curve, though single readings can be large; an effect the other way counts as inactive or inconclusive. Where only a bound is given, the exact number is not on record here.

The target in experiment [1] is Lysosomal acid glucosylceramidase (Homo sapiens) (UniProt P04062). Put plainly: Glucocerebrosidase-p2 (AID 348; in the data active = potency below about 10 µM; also: potency is read from the fitted curve at half-maximal effect). The conditions noted are these: purified GBA, blue fluorogenic substrate, 40 min. In a few lines: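 Compounds titrated from 0.6 nM upwards against 0.2 nM enzyme in pH 5.9 citric acid/KH2PO4, taurocholate, tween-20; blue fluorogenic substrate 80 uM, 40 min room temperature, stopped and read Ex 365/Em 440 for AC50.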
Chain of Lysosomal acid glucosylceramidase (Homo sapiens) (P04062 whole entry, looked up): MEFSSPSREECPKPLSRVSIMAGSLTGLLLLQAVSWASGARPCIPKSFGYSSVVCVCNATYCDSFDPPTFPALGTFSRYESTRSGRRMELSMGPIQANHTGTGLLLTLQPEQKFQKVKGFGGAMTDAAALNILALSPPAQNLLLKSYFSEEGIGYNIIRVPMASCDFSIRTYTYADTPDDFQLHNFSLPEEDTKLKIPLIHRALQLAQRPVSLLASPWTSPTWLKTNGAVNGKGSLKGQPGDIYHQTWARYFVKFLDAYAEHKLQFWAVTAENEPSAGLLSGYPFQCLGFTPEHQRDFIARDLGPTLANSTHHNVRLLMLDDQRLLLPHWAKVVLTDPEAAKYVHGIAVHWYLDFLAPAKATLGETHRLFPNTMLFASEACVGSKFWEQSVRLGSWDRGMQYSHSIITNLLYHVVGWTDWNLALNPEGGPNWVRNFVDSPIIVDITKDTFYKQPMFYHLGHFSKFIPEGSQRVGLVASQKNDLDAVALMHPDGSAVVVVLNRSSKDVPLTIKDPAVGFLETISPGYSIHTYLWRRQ

A short description of experiment [2]: AP1 Signaling Pathway (AID 357; active = well fitted curve in either direction with a large enough effect, not every such curve was filed as active; also: % is scaled to controls: 0 for no effect and ±100 for the full control effect). Particulars: ME-180 AP-1-bla reporter, EGF-induced, beta-lactamase ratio, 5 h; at 7.69 µM (top of the series) unless noted. In short, it runs like this: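 ME-180 cells with beta-lactamase reporter under AP-1 response element, stimulated with EC50 EGF; compounds tested in titration series, 5 h at 37 °C. CCF4 substrate added 2.5 h at room temperature; 460/530 nm emission ratio gave %activity and AC50.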

The target in experiment [3] is Cytochrome P450 1A2 (Homo sapiens) (UniProt P05177). Kind of experiment: p450-cyp1a2 (AID 410; calls by dose curve; also: potency is read from the fitted curve at half-maximal effect). The conditions noted are these: recombinant CYP1A2, luciferin-ME demethylation, luminescence; series mostly up to 57 µM. In short, it runs like this: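 20nM CYP1A2 with 100uM Luciferin-ME (at Km) in 100mM KPO4; compound preincubated 10 min, NADPH regeneration added, 60 min at room temperature. Luciferin quantified by luminescence after detection reagent; normalized to 57 uM furafylline.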
Chain of Cytochrome P450 1A2 (Homo sapiens) (P05177 whole entry, looked up): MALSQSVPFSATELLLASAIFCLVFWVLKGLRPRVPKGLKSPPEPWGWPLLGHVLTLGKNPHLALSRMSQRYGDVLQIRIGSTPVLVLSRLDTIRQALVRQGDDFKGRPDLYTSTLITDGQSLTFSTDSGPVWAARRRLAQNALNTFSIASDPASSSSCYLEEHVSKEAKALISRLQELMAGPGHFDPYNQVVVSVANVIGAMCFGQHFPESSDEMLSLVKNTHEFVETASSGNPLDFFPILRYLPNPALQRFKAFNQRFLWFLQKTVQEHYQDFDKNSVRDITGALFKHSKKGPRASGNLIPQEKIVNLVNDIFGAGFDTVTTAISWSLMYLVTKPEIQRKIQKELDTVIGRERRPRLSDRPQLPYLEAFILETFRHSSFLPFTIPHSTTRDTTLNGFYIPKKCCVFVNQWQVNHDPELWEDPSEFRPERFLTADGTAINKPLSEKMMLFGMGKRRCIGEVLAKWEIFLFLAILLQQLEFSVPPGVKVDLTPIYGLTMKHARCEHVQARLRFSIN

Experiment [4] in a line: NFAT Signaling Pathway (AID 444; active = well fitted curve in either direction with a large enough effect, not every such curve was filed as active;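 also: carbachol stimulus at about its EC50 of 1 µM final; % is scaled to controls: 0 for no effect and ±100 for the full control effect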). The conditions noted are these: Jurkat NFAT-bla M1, carbachol, beta-lactamase ratio, 5 h; at 7.69 µM (top of the series) unless noted. In a few lines:
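Jurkat cells with NFAT-driven β-lactamase reporter and co-expressed M1 receptor, stimulated with carbachol (final 1 uM, ~EC50), compound titration, 5 h at 37 °C. CCF4 loaded 1 h at RT; 460/530 nm ratio gave %activity and AC50.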

A short description of experiment [5]: Stat Signaling Pathway (AID 446; active = well fitted curve in either direction with a large enough effect, not every such curve was filed as active;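 also: ME-180 cervical cancer cells given 40 pM IL-6 alongside compound; SIE-controlled beta-lactamase reporter measured as 460/530 nm FRET emission ratio; % is scaled to controls: 0 for no effect and ±100 for the full control effect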). The conditions noted are these: ME-180 SIE beta-lactamase reporter, IL-6 stimulated, 5 h; at 7.69 µM (top of the series) unless noted. In a few lines:
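IL-6/STAT signaling read in ME-180 cells via an SIE beta-lactamase reporter. Stimulus was 40 pM IL-6 (its AC50) for 5 hrs, so both activation and inhibition register.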

The target in experiment [6] is Glucocorticoid receptor (Homo sapiens) (UniProt P04150). Kind of experiment: GR-GFP Redistribution (AID 450;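 active = compounds whose dose series gives a full or clear partial fitted curve of increased nuclear translocation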; also: potency is read from the fitted curve at half-maximal effect). The conditions noted are these: U2OS GR-GFP nuclear translocation, laser cytometry, 2 h.
Chain of Glucocorticoid receptor (Homo sapiens) (P04150 whole entry, looked up): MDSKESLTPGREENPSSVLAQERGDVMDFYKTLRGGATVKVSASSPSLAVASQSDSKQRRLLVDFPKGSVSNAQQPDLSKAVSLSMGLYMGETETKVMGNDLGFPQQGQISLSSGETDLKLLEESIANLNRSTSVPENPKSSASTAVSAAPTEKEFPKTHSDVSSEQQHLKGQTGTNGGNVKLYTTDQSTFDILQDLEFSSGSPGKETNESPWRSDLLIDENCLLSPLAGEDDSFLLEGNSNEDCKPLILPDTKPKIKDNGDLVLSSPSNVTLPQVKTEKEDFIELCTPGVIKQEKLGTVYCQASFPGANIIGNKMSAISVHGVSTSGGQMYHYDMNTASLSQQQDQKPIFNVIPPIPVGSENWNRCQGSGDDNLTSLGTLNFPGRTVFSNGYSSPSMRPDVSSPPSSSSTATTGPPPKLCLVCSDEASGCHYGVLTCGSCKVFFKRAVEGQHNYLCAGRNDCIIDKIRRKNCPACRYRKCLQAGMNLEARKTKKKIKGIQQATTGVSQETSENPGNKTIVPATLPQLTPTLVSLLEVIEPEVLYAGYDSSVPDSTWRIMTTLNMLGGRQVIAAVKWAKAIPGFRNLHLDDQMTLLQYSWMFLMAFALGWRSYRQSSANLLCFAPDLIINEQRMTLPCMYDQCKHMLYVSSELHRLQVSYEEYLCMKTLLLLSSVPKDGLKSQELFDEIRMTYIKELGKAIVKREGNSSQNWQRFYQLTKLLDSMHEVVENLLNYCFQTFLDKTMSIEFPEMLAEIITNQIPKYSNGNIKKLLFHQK
Experiment [7] shares this target. Put plainly: GR-EFC Redistribution (AID 451; calls by dose curve; also: potency is read from the fitted curve at half-maximal effect). The conditions noted are these: CHO-K1 GR-EFC translocation, beta-gal luminescence, 2 h. In a few lines:
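CHO-K1 cells expressing nuclear EA and GR-ED fragments of b-gal; compounds titrated up to 46 uM final, 2 h at 37 C. GR nuclear translocation read as complemented b-gal luminescence after 1 h RT detection.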

The target of experiment [8] is Mitogen-activated protein kinase 10 (Mus musculus) (UniProt Q61831). Put plainly: JNK3 AlphaScreen Assay (AID 530; active = well fitted curve in either direction with a large enough effect, not every such curve was filed as active;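 also: kinase came from lysate of stimulated human HepG2 cells; signal reports phosphorylation of biotinylated GST-cJun 1-79 at Ser73 with 10 µM ATP; % is scaled to controls: 0 for no effect and ±100 for the full control effect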). Particulars: JNK3 lysate, c-Jun phosphorylation; series mostly up to 57.1 µM. In short, it runs like this: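 Pre-activated (IL-1β/TNFα) JNK3 in HepG2 lysates phosphorylates biotin-GST-cJun(1-79), 10 uM ATP; anti-phospho-cJun(Ser73) AlphaScreen read at room temperature, pH 7.6 Tris buffer. Compounds pre-incubated 15 min as titrations.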

The target of experiment [9] is 3',5'-cyclic-AMP phosphodiesterase 4B (Homo sapiens) (UniProt Q07343). Kind of experiment: qHTS Assay for Inhibitors of PDE-IV (AID 607; active = well fitted activation curve with a large enough effect in the main read-out, with a control signal flat, not every such curve was filed as active; also: % of control where 0% means no effect). The conditions noted are these: HEK293 ACTOne CNG channel cells, membrane potential fluorescence; series mostly up to 22.9 µM. In short, it runs like this:
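Live HEK293 cells with a modified cyclic nucleotide-gated (CNG) channel report intracellular cAMP via membrane-potential dye fluorescence (ex 535/em 590 nm). Endogenous PDE-IV was targeted. Compounds were tested at up to 22.9 uM final; RO 20-1724 100 uM served as control.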

The target in experiment [10] is Cytochrome P450 3A4 (Homo sapiens) (UniProt P08684). Put plainly: qHTS Assay for Inhibitors and Substrates of Cytochrome P450 3A4 (AID 884). Also: nearly all actives have a fitted effect of over 50% in size. Also: potency is read from the fitted curve at half-maximal effect. The conditions noted are these: recombinant CYP3A4, Luciferin-PPXE luminescence; series mostly up to 57.1 µM. In a few lines: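 20 nM human CYP3A4 with 25 uM Luciferin-PPXE (at KM) in 200 mM KPO4, preincubated 10 min with compound; NADPH regeneration started a 60 min RT reaction. Luciferin detected by luminescence, normalized to 57 uM ketoconazole as full inhibition.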
Chain of Cytochrome P450 3A4 (Homo sapiens) (P08684 whole entry, looked up): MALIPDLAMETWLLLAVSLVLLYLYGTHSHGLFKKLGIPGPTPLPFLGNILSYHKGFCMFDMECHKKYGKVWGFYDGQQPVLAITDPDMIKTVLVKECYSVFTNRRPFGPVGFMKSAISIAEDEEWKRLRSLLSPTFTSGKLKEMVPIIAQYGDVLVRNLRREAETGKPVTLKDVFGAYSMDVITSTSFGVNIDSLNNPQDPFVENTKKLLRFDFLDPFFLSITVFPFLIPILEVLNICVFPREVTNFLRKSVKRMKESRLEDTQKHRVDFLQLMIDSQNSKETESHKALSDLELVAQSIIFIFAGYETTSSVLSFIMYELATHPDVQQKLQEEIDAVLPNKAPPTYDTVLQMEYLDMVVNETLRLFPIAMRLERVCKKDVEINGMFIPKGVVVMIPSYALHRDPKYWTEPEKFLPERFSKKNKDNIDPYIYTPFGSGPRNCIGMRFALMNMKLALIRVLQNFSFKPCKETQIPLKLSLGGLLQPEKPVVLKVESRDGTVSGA

For experiment [11] the target is unchanged. Kind of experiment: qHTS Assay for Activators of Cytochrome P450 3A4 (AID 885). Also: nearly all actives have a fitted effect of over 65% in size. Also: potency is read from the fitted curve at half-maximal effect. Particulars: recombinant CYP3A4, Luciferin-PPXE luminescence, 60 min; series mostly up to 57.1 µM. In a few lines: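 Quantitative HTS format: compounds preincubated with 20nM human CYP3A4 and Luciferin-PPXE substrate at KM, reaction started by NADPH regeneration, stopped after 60 min, luciferase luminescence read 20 min later.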

Experiment [12] has as its target Dual specificity protein kinase CLK4 (Homo sapiens) (UniProt Q9HAZ1). Kind of experiment: qHTS Assay for Inhibitors of CDC-like Kinase 4 (ADP-FP Assay) (AID 1795).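 Also: recombinant human CLK4 phosphorylating RS repeat peptide at 1 µM ATP; % is scaled to controls: 0 for no effect and ±100 for the full control effect; nearly all actives have a fitted effect of over 60% in size.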 The conditions noted are these: Transcreener ADP fluorescence polarization; series mostly up to 50 µM. In short, it runs like this:
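Inhibition of ADP formation by 6.25 nM Clk4 is measured using 1 uM ATP and 100 uM RS repeat peptide over one hour. Produced ADP displaces a fluorescent tracer from antibody, lowering polarization.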

Experiment [13] concerns the target Ubiquitin carboxyl-terminal hydrolase 1 (Homo sapiens) (UniProt O94782). Kind of experiment: Inhibitors of USP1/UAF1: Pilot qHTS (AID 504865).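 Also: rhodamine fluorescence freed from ubiquitin-rhodamine substrate followed over time; top concentration of the series differs between compounds; % is scaled to controls: 0 for no effect and ±100 for the full control effect; nearly all actives have a fitted effect of over 35% in size.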 Particulars: purified USP1/UAF1, Ub-rhodamine cleavage fluorescence; series mostly up to 54.9 µM. In short, it runs like this: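 Kinetic fluorescence assay: 1nM USP1/UAF1, 15 min compound preincubation, then 150nM Ub-Rho; 480/540 nm.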

Experiment [14] is described as follows: Primary qHTS for small molecule stabilizers of the endoplasmic reticulum resident proteome: Secreted ER Calcium Modulated Protein (SERCaMP) assay (AID 1508630). Also: % is scaled to controls: 0 for no effect and ±100 for the full control effect. The conditions noted are these: SH-SY5Y GLuc-SERCaMP (Gaussia luciferase released on ER calcium loss) secretion, thapsigargin, luminescence; series mostly up to 38.4 µM. In short, it runs like this: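 GLuc-SERCaMP-expressing SH-SY5Y cells, pretreated 16 h with compound, are challenged with thapsigargin to empty ER calcium stores; after 4 h, coelenterazine is added directly to the medium and luminescence is imaged.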

The target of experiment [15] is Dual specificity protein kinase CLK4 (Homo sapiens) (UniProt Q9HAZ1). Kind of experiment: qHTS Assay for Inhibitors of CDC-like Kinase 4 (ADP-Glo Assay) (AID 1771). Also: potency is read from the fitted curve at half-maximal effect; nearly all actives have a fitted effect of over 70% in size. Particulars: recombinant CLK4, ADP-Glo luminescence; series mostly up to 80 µM. In short, it runs like this:
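25 nM Clk4 with 100 uM RS repeat peptide and 1 uM ATP (final) in buffer with 2 mM MgCl2, 0.5 mM EGTA, 2.5 mM DTT, 0.01% Triton X-100; 1 h at room temperature; ADP-Glo luminescence for ADP formed.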

Experiment [16] can be described thus: qHTS Assay for Identification of Small Molecule Agonists for Hypoxia Response Element Signaling Pathway (AID 914; active = well fitted activation curve with a large enough effect in the signal ratio, with a control signal flat, not every such curve was filed as active; the % refers to the signal ratio; also: % of control where 0% means no effect). Particulars: ME-180 (cervical carcinoma) HRE-bla reporter, beta-lactamase ratio, CoCl2, 17 h; activation: active compounds read high. In a few lines: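 AC50 values come from titration-series %Activity, taken as the 460/530nm ratio of CCF4 fluorescence (excitation 405nm). CellSensor HRE-bla ME-180 cells were treated 17 hours at 37 C with compound plus an EC50 level of CoCl2.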

Experiment [17] has as its target Cytochrome P450 2C19 (Homo sapiens) (UniProt P33261). Kind of experiment: qHTS Assay for Inhibitors and Substrates of Cytochrome P450 2C19 (AID 899). Also: potency is read from the fitted curve at half-maximal effect; nearly all actives have a fitted effect of over 60% in size. Particulars: recombinant CYP2C19, luciferin-H EGE luminescence; series mostly up to 57.1 µM. In a few lines:
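5 nM human CYP2C19 with 10uM Luciferin-H EGE (at KM) in 50mM KPO4, compound preincubated 10 min at 37C, then NADPH regeneration for 60 min at 37C. Luciferin read by luminescence after detection reagent; normalized to 57uM ketoconazole as full inhibition.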

Chain of Dual specificity protein kinase CLK4 (Homo sapiens) (Q9HAZ1 whole entry, looked up): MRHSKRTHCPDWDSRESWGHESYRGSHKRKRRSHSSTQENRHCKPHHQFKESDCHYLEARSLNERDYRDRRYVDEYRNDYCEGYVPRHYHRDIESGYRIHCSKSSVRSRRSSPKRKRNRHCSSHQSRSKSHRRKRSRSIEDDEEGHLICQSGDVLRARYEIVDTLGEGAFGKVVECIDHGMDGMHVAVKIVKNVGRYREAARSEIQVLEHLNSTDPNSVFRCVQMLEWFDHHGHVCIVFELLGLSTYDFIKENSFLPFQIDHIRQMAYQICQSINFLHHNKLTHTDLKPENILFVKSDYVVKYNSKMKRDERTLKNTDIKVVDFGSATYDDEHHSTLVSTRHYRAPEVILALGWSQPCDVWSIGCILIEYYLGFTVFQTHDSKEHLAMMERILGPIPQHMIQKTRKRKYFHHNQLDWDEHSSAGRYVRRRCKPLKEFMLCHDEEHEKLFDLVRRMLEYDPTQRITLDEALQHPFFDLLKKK
Chain of 3',5'-cyclic-AMP phosphodiesterase 4B (Homo sapiens) (Q07343 whole entry, looked up): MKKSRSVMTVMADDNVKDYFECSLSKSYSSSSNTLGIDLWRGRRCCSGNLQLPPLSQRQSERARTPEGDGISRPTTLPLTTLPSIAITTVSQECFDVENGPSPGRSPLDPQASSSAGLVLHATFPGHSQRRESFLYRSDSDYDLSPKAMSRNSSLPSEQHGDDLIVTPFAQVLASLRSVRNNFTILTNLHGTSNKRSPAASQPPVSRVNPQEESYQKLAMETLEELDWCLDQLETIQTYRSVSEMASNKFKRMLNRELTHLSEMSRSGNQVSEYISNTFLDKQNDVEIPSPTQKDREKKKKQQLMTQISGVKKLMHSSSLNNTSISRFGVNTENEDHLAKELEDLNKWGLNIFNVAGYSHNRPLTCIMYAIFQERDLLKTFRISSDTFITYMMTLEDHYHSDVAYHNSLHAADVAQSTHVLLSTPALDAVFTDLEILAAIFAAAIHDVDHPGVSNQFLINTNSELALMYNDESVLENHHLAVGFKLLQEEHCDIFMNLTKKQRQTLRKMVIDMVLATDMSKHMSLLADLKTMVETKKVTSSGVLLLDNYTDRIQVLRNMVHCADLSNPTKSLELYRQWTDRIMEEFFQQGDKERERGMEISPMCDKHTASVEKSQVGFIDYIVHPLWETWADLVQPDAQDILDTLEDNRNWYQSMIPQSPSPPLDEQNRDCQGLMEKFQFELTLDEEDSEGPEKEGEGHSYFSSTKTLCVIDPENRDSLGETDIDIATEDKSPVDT
Chain of Ubiquitin carboxyl-terminal hydrolase 1 (Homo sapiens) (O94782 whole entry, looked up): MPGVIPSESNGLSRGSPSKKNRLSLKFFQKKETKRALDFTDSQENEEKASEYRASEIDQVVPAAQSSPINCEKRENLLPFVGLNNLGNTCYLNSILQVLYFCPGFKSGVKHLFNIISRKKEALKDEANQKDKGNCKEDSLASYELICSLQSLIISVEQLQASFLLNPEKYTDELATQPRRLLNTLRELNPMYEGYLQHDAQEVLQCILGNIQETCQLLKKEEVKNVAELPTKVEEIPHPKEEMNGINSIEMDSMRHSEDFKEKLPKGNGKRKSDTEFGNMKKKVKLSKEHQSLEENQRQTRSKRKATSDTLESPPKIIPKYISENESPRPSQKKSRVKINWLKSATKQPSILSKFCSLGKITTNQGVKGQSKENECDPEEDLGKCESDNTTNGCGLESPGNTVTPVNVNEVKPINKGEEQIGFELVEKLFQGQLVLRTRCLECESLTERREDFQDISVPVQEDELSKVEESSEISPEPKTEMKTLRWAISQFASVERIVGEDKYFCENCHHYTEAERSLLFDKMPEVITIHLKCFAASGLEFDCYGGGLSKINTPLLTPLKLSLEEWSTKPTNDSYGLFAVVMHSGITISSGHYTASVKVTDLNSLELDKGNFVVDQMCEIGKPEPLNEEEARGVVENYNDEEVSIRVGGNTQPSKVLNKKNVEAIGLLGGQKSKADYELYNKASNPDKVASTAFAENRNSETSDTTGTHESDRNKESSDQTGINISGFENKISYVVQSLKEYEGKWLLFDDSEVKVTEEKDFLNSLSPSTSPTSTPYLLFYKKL
Chain of Cytochrome P450 2C19 (Homo sapiens) (P33261 whole entry, looked up): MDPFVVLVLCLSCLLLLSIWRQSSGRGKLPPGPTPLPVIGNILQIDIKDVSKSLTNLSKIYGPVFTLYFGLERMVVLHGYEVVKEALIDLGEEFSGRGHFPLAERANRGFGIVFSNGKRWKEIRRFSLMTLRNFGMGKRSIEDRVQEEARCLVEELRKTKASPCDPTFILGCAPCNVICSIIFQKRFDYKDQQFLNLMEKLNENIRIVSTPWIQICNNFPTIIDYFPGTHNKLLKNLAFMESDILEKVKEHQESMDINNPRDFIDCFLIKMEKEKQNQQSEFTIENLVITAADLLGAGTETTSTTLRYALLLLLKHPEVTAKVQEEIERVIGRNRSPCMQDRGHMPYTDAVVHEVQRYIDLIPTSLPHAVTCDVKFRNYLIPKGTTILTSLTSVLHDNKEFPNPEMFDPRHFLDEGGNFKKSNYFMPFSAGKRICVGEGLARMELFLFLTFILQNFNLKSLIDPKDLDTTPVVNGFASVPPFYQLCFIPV

For the compound `Cc1cnc(CNc2cc(-c3ccccc3C)ncn2)cn1`, the Potency in experiment [1] is > 11.4 µM; in experiment [3] it was 12.6 µM (active); in [6] it was > 46 µM; in experiment [7], > 46 µM; in experiment [11], 3.16 µM (active). For the same compound, the activity change, negative = inhibition is -5.18% in experiment [2] and 14% in experiment [4]. Besides, the activity, negative = inhibition in [5] is 4.06%. The Potency result in experiment [8], in [9], in [10], in [12] and in experiment [13] was “inactive” each time. Also, the outcome in experiment [14] was inactive.
As for `COCCn1c(=O)c(-c2cccc(C#N)c2)nc2cnc(Nc3ccccc3)nc21`, the Potency in experiment [1] was > 11.4 µM; in experiment [3], 2.51 µM (active); in experiment [6], > 9.22 µM; in experiment [7], > 46 µM. The activity change, negative = inhibition in experiment [2] is -6.21%; in experiment [4] it was 3.3%. Further, the activity, negative = inhibition in [5] was -15.6%. Besides, the Potency entry in [8], in [9], in [12] and in experiment [13] was “inactive” throughout. Further, the result in [14] was inactive.
In the case of `CNc1nc(-c2ccc(C(=O)N(C)C)cc2)nc2ccccc12`, the activity change, negative = inhibition in experiment [2] is 7.59%; in experiment [4], 23.4%. The activity, negative = inhibition in [5] was -0.956%. Besides, the results for the Potency in experiment [6], in [7] and in experiment [15] were > 46 µM, > 46 µM and 28.2 µM (active), respectively. Also, the Potency entry in experiment [8], in experiment [9] and in experiment [13] was “inactive” in each case. Besides, in experiment [14], the result was inactive.
Turning to `COc1ccccc1-c1nc(NCCN2CCOCC2)c2ccccc2n1`, the Potency in experiment [1] is > 11.4 µM; in experiment [3], 7.94 µM (active); in experiment [6], > 46 µM; in experiment [7] it was > 46 µM. Besides, the activity change, negative = inhibition in [2] was 7.09%; in experiment [4] it was -28.2%. For the same compound, the activity, negative = inhibition in experiment [5] was 29.7%. The Potency entry in experiment [8], in [9], in [11], in [12] and in [13] was “inactive” each time. In addition, the result in experiment [14] was inactive.
Regarding `COc1ccccc1-c1cc(NCc2cnc(C)cn2)ncn1`, the Potency in experiment [1] is > 11.4 µM; in experiment [3], 12.6 µM (active); in [6], > 46 µM; in [7], > 46 µM; in [15], 28.2 µM (active). Besides, the activity change, negative = inhibition is 5.08% in experiment [2] and 2.34% in experiment [4]. Moreover, the activity, negative = inhibition in [5] was 2.04%. In addition, the Potency entry in [8], in experiment [9] and in [13] was “inactive” in each case. Also, the activation in experiment [16] was 25.8%. For the same compound, in experiment [14], the result was inactive.
With `COc1ccccc1-c1cc(Nc2ccn[nH]2)ncn1`, the Potency was > 11.4 µM in experiment [1]; 0.631 µM (active) in experiment [3]; > 46 µM in experiment [6]; > 46 µM in experiment [7]; 3.98 µM (active) in experiment [10]; 6.31 µM (active) in experiment [17]. Further, the activity change, negative = inhibition in experiment [2] is -9.99%; in [4] it was 2.51%. The activity, negative = inhibition in experiment [5] was 6.94%. Moreover, the Potency entry in experiment [8], in experiment [11], in [12] and in experiment [13] was “inactive” each time. Moreover, the result in experiment [14] was inactive.
On to `COc1ccccc1-c1nccc(NCc2cccnc2)n1`, for which the Potency is > 11.4 µM in [1]; 0.2 µM (active) in experiment [3]; > 46 µM in [7]; 2.51 µM (active) in experiment [10]; 3.98 µM (active) in [17]. The activity change, negative = inhibition in [2] was 5.53%; in experiment [4], 1.48%. The activity, negative = inhibition in [5] was 0.0574%. Besides, the Potency result in experiment [9], in [11], in [12] and in [13] was “inactive” each time. Further, the activation in experiment [16] is 4.59%. Besides, in [14], the result was inactive.
